The text below walks through data of PubChem BioAssay (Tox21).

The structures appear in SMILES notation. Results filed as inconclusive are left out. Where a call stands in place of a potency, no number is given. Values without a mark were called inactive. Calls of active or inactive are those of the source. Calls come from the whole dose curve; as a rule, active = well fitted cell-killing curve with a large enough effect in the repeat runs; inconclusive = weak or mixed curves, or effect the other way; inactive = no such curve, though single readings can be large or run the other way.
Potency is the fitted concentration of half-maximal effect.

The assay in a line: qHTS assay to identify small molecule antagonists of the thyroid receptor (TR) signaling pathway - cell viability counter screen (AID 743064). Note: nearly all actives have a fitted effect of over 50% in size. To be noted: GH3.TRE-Luc viability, CellTiter-Fluor, 24 h; series mostly up to 70.3 µM. An excerpt: National Center for Advancing Translational Sciences [NCATS]
NIH Chemical Genomics Center [NCGC]
U.S. Environmental Protection Agency [EPA]
National Institutes of Environmental Health Sciences [NIEHS]
National Toxicology Program [NTP]
U.S. Food and Drug Administration [FDA]
Thyroid receptor (TR), a nuclear hormone receptor, plays an important role in development, proliferation, differentiation, metabolism, brain function, and cardiovascular system. […] To profile the Tox21 10K compound library in TR signaling, a cell-based GH3-TRE-Luc assay (GH3.TRE-Luc cell line, developed by the laboratory of Dr. Albertinka J. Murk, Wageningen University) was used to measure the inhibition of TR. GH3 (rat pituitary tumor) cells stably expressing a TR activity sensor consisting of two TR response elements and a luciferase reporter gene. The cytotoxicity of the Tox21 compound library against the GH3.TRE-Luc cell line was tested in parallel by measuring the cell viability using CellTiter-Fluor assay (Promega, Madison, WI) in the same wells.
Tox21 Assay Protocol Summary:
GH3.TRE-Luc cells were dispensed at 1500 cells/4 uL/well into 1536-well white solid bottom plates using a Multidrop Combi dispenser (Thermo Fisher Scientific Inc., Waltham, MA). After the assay plates were incubated at 37 C for 4 hours, 23 nL of library compound or DMSO controls was transferred to the assay plates by a pintool station (Kalypsys, San Diego, CA), followed by addition of 1 ul of T3 (1 nM, final concentration in the wells) to stimulate TR transactivation. The assay plates were incubated at 37 C for 23.5 h, and then 1 uL of CellTiter-Fluor reagent (Promega, Madision, WI) of measuring cytotoxicity was added to each well using a Bioraptr Flying Reagent Dispenser (FRD) workstation (Beckman Coulter, Indianapolis, IN, USA). The plates were incubated at 37C and 5% CO2 for additional 30 min, and fluorescence intensity was measured by a ViewLux plate reader (PerkinElmer, Shelton, CT).
On the technique in general: Quantitative high-throughput screening tests each substance at several concentrations.
Consider `CC(=O)NCc1c(I)c(NC(C)=O)c(I)c(C(=O)O)c1I`, for which the Potency entry is “inactive”.

For `N#Cc1ccc(C(=O)O)cc1`, the Potency entry is “inactive”.

Consider `Cc1ccc2c(c1)OCC(=O)CO2`, for which the Potency entry is “inactive”.

As for `Cc1cc2cc3c(C)cc(=O)oc3c(C)c2o1`, the Potency entry is “inactive”.

`O=C1CCCC(=O)O1`: the Potency entry is “inactive”.

Turning to `COCCOCCOCCOCCO`, the Potency entry is “inactive”.

On to `CCN(C)C(=O)Oc1cccc([C@H](C)N(C)C)c1`, for which the Potency result was “inactive”.

For `CC(C)(C)NC(N)=O`, the Potency result is “inactive”.

On to `C[C@@H](Oc1ccc(CNC(=O)c2cccnc2Oc2ccc3c(c2)OCO3)c(F)c1)C(=O)O`, for which the Potency entry was “inactive”.

Regarding `C=CC(OCC)OCC`, the Potency result was “inactive”.

Turning to `Cc1cccc2nccnc12`, the Potency result is “inactive”.

Consider `CC(C)NCC(O)COc1ccc(COCCOC(C)C)cc1` (stereo not given), for which the Potency entry is “inactive”.

For the compound `CC1COc2ccccc2N1` (stereo not given), the Potency result is “inactive”.

As to `COCCOCCOCCOCCOCCO`, the Potency result is “inactive”.

For the compound `CC(C)CC(C)CC(C)CC(C)COC(=O)c1ccccc1C(=O)OCC(C)CC(C)CC(C)CC(C)C` (stereo not given), the Potency entry is “inactive”.

Turning to `CCC(C)NC(N)=O` (stereo not given), the Potency result was “inactive”.

On to `CN=C(NC#N)Nc1ccc(C2=NNC(=O)CC2C)cc1` (stereo not given), for which the Potency result is “inactive”.

In the case of `Cc1cccc(C)c1OCC(C)N` (stereo not given), the Potency result was “inactive”.

As for `O=S(O)(O)=S`, the activity change, negative = cytotoxic is 0% [at 8.44 µM].

Regarding `CNC(=O)[C@H]1O[C@@H](n2cnc3c(NCc4cc(Cl)ccc4OCc4cc(C)no4)ncnc32)[C@H](O)[C@@H]1N`, the Potency result was “inactive”.

Take `CCCC/C=C\CCCCCCCCCC=O`: the Potency entry is “inactive”.

With `Nc1nnc(-c2cccc(Cl)c2Cl)c(N)n1`, the Potency entry was “inactive”.

In the case of `CC(C)NCC(O)COc1cccc2[nH]ccc12` (stereo not given), the Potency entry is “inactive”.

Turning to `CCO[Si](CCCS)(OCC)OCC`, the Potency entry is “inactive”.

In the case of `Nc1ccc(S(=O)(=O)Nc2ccc(Cl)nn2)cc1`, the Potency entry is “inactive”.

`CCCCCCN`: the Potency result is “inactive”.

With `O=C1c2cccc3c2[C@H](CCC3)CN1[C@@H]1CN2CCC1CC2`, the Potency was 23.7 µM (active).

Take `O=C1c2ccccc2C(=O)C1c1ccccc1`: the Potency result was “inactive”.

In the case of `CCCCCCCCOS(=O)(=O)O`, the Potency entry was “inactive”.

For `O=C(O)c1cc(Br)c(O)c(Br)c1`, the Potency result was “inactive”.

On to `COc1cc(NS(=O)(=O)c2ccc(N)cc2)nc(OC)n1`, for which the Potency entry is “inactive”.

`Brc1ccc(-c2ccccc2)cc1`: the Potency result was “inactive”.

Turning to `CCN(CC)CC(=O)Nc1c(C)cccc1C`, the Potency result is “inactive”.

For the compound `COc1ccc2c(c1)C(=O)N(CCc1ccc(S(=O)(=O)NC(=O)NC3CCCCC3)cc1)C(=O)C2(C)C`, the Potency result is “inactive”.

Take `O=C(CS(=O)Cc1ccco1)NC/C=C\COc1cc(CN2CCCCC2)ccn1` (stereo not given): the Potency result is “inactive”.

Turning to `CC(CN)CC(C)(C)CCN` (stereo not given), the Potency result was “inactive”.

Turning to `CCCCCCCCSCC`, the Potency entry is “inactive”.

In the case of `COc1ccc2c(c1OC)C(=O)O[C@@H]2[C@H]1c2c(cc3c(c2OC)OCO3)CCN1C`, the Potency was 11.9 µM (active).

Regarding `C=C(C)C(=O)OCCOP(=O)(O)OCCOC(=O)C(=C)C`, the Potency entry is “inactive”.

Turning to `On1nnc2ccccc21`, the Potency entry was “inactive”.
